# Unmarked numbers belong to inactive results. Calls of active or inactive are those of the source. No stated cut-off is given here; in the data, active means fold change permeability below about 0.7 or above about 1.3; inactive means in between.
# Experiment: compounds altering in vitro BBB leakiness – cell-based, FITC-avidin fluorescence, HTS, primary screen (AID 1963498); further: test concentration not given here
# Conditions: brain endothelial barrier, actives lie on both sides
row,Compound,fold change permeability
1,O=[N+]([O-])c1ccc(CSc2ncnc3c2ncn3[C@@H]2O[C@H](CO)[C@@H](O)[C@H]2O)cc1,0.8
2,C[N+](C)(C)CCOC(=O)CCC(=O)OCC[N+](C)(C)C,0.9
3,Oc1ccccc1O,0.9
4,O=C1Nc2ccc(Cl)cc2[C@@](C#CC2CC2)(C(F)(F)F)O1,1.2
5,CC(C)[C@H]1C(=O)N[C@@H](CCCN=C(N)N)C(=O)NCC(=O)N[C@@H](CC(=O)O)C(=O)N[C@H](Cc2ccccc2)C(=O)N1C,1.2
6,Nc1nc2[nH]cc(CCc3ccc(C(=O)N[C@@H](CCC(=O)O)C(=O)O)cc3)c2c(=O)[nH]1,0.9
7,O=C1c2cccc3c2[C@H](CCC3)CN1[C@@H]1CN2CCC1CC2,1.3 (active)
8,O=C(O)CCCCCCCC(=O)O,1.2
9,Clc1ccc2c(c1)C(N1CCNCC1)=Nc1ccccc1O2,1.2
10,NC(=O)c1ccccc1,1.2
11,C[C@@H](N)C1CCC(C(=O)Nc2ccncc2)CC1 (some centres undefined),1.2
12,O=C(O)CCc1ccc(-c2ccc(Br)cc2)n1-c1ccccc1C(F)(F)F,1.2
13,CCC(NC(C)C)C(O)c1ccc(O)c(O)c1 (centres undefined),1.9 (active)
14,CCCC(C(=O)OCCN(CC)CC)(c1ccccc1)c1ccccc1,1.2
15,Nc1c(S(=O)(=O)O)cc(Nc2ccc(Nc3nc(Cl)nc(Nc4cccc(S(=O)(=O)O)c4)n3)c(S(=O)(=O)O)c2)c2c1C(=O)c1ccccc1C2=O,0.7 (active)
16,CCOC(=O)C1=C(C)NC(C)=C(C(=O)OC)C1c1cccc(Cl)c1Cl (centres undefined),1.2
17,CC(C)c1nc(N(C)S(C)(=O)=O)nc(-c2ccc(F)cc2)c1/C=C/[C@@H](O)C[C@@H](O)CC(=O)O,0.9
18,O=C1NC(=O)c2cc(Nc3ccccc3)c(Nc3ccccc3)cc21,0.9
19,O=c1cc(-c2ccc(O)cc2)oc2cc(O)cc(O)c12,1.2
20,C[C@]12CCC(=O)C=C1CC[C@@H]1[C@@H]2CC[C@@]2(C)[C@H]1CC[C@]2(O)C(=O)CO,1.1

row,Compound,fold change permeability
1,CC[C@H](NC(=O)c1c(C)c(-c2ccccc2)nc2ccccc12)c1ccccc1,1
2,CCCCCCNc1nc(NC2CCN(C)CC2)c2cc(OC)c(OC)cc2n1,1
3,CCCOC(=O)c1c(-c2ccccc2)nc(CC)c(C(=O)SCC)c1CCC,1.5 (active)
4,CC1(C)NC(=O)N(c2ccc([N+](=O)[O-])c(C(F)(F)F)c2)C1=O,1.1
5,Nc1ccn([C@H]2CC[C@@H](CO)O2)c(=O)n1,1
6,COC(=O)Nc1nc2ccc(C(=O)c3cccs3)cc2[nH]1,1.4 (active)
7,CCCCCCCCCC(=O)N[C@H](CN1CCOCC1)[C@H](O)c1ccccc1,0.9
8,O=c1n(CCCN2CCN(c3cccc(Cl)c3)CC2)nc2ccccn12,1.1
9,CNS(=O)(=O)CCc1ccc2[nH]cc(C3CCN(C)CC3)c2c1,1
10,NCCCCCC(=O)O,1.1
11,COc1ccc2[nH]cc(CCNC(C)=O)c2c1,0.8
12,O[Si](CCCN1CCCCC1)(c1ccc(F)cc1)C1CCCCC1 (centres undefined),1.4 (active)
13,O=C(c1ccc2c(c1)OCCO2)N1CCCCC1,1.2
14,Clc1ccc2nsnc2c1NC1=NCCN1,1.9 (active)
15,O=C(O)c1ccc(-c2c[nH]c3ncc(-c4ccccc4)cc23)cc1C1CCCC1,1.4 (active)
16,CCCCc1ncc(/C=C(\Cc2cccs2)C(=O)O)n1Cc1ccc(C(=O)O)cc1,0.9
17,CN(C)CC(O)Cn1c2ccc(Br)cc2c2cc(Br)ccc21 (centres undefined),1.5 (active)
18,CC(=O)OC(C)C[N+](C)(C)C (centres undefined),1
19,O=C(O)c1cccnc1Nc1cccc(C(F)(F)F)c1,0.9
